Bioassay records: PubChem BioAssay, National Center for Advancing Translational Sciences (NCATS)
Many of the other results were omitted from the sample, so hits are more common in it than they were.
Methyltransferases: Primary Screen for Target Class Profiling of Small Molecule Inhibitors of Methyltransferases; purified enzyme, MTase-Glo SAH luminescence; hits give low values; calls only at 40 µM; hit rate 3.9% among 25,000; AID 1745853, 2022; call rule not given here
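Each enzyme was reacted with SAM and its substrate, with compounds tested once at 40 uM; SAH formed was read by MTase-Glo luminescence.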
Active calls of the source: *. % is scaled to controls: 0 for no effect and ±100 for the full control effect.

`CC(CN1C(=O)c2cc3occc3n2CC1(C)C(=O)NC1CCCCC1)c1ccccc1` (stereo unspecified) gave Methyltransferases inactive.
CCCSCCCN1C(=O)c2cc3sc(CC)cc3n2CC1(C)C(=O)NC1CCCCC1 (stereo unspecified) was read as Methyltransferases inactive.
`CN(Cc1cccs1)Cc1cccn1C` gave Methyltransferases inactive.
Screening c1ccc(CNc2nc(-c3ccccc3)no2)cc1 returned Methyltransferases inactive.
`CCOCCCN1C(=O)c2c(NC(C)=O)c3cc(F)ccc3n2CC1(C)C(=O)NC1CCCC1` (stereo unspecified) gave Methyltransferases inactive.
Screening Cn1cc(-c2ccc(F)c(C(F)(F)F)c2)nc1C1CCN(c2ncnc3[nH]ncc23)CC1 returned Methyltransferases active.
C=CC(=O)Nc1cccc(CN2C(=O)N(c3c(Cl)c(OC)cc(OC)c3Cl)Cc3cnc(NCCCCN(CC)CC)nc32)c1 was read as Methyltransferases active.
For CN(C)S(=O)(=O)N1CCc2c(nc3cc(-c4ccccc4)[nH]n3c2=O)C1 the results were Methyltransferases inactive.
Cc1ccc(Cn2nc3n(C(C)C)c(=O)c4ccc(C(=O)NC5CCCC5)cc4n3c2=O)cc1 was read as Methyltransferases inactive.
`COc1ccc(NC(=O)COc2ccc(NC(=O)C3CC3)cn2)cc1` gave Methyltransferases inactive.
Screening CC(CN1C(=O)c2cc3sccc3n2CC1(C)C(=O)NC1CCCCCCC1)c1ccccc1 (stereo unspecified) returned Methyltransferases inactive.
COc1ccc(CCN(C)CCc2ccc(OC)c(OC)c2)cc1OC was read as Methyltransferases inactive.
For COc1ccc(CC(=O)N2CCCC2C(=O)N2CCC(c3nc4ccncc4[nH]3)C2)cc1 (stereo unspecified) the results were Methyltransferases inactive.
For C=C1CC2OC(=O)C(=C)C2C(OC(=O)/C(C)=C\C)CC2(C)OC1=CC2=O (stereo unspecified) the results were Methyltransferases inactive.
`CCN1CCN(CCNC(=O)Cn2ccc3cc(S(=O)(=O)N4CCCCC4)ccc32)CC1` gave Methyltransferases inactive.
For CC1(C)CC[C@]2(C(=O)O[C@@H]3O[C@H](CO)[C@@H](O)[C@H](O)[C@H]3O)CC[C@]3(C)C(=CCC4[C@@]5(C)C[C@@H](O)[C@H](O)C(C)(C)C5CC[C@]43C)C2[C@@H]1O (stereo partly specified) the results were Methyltransferases active.
COc1cc(NC(=O)Cn2nc3n(Cc4ccc(F)cc4)c(=O)c4ccccc4n3c2=O)cc(OC)c1 was read as Methyltransferases inactive.
Screening CCOC(=O)c1cc2n(n1)CC(C)(C(=O)NCCOC)N(c1cccc(F)c1)C2=O (stereo unspecified) returned Methyltransferases inactive.
N#Cc1ccc(CN2CCC3(CC(c4cccc(C(F)(F)F)c4)=NO3)C2)cc1 (stereo unspecified) was read as Methyltransferases inactive.
Screening CC1(C(=O)NC2CCCC2)Cn2c(ccc2-c2ccco2)C(=O)N1CCCc1ccccc1 (stereo unspecified) returned Methyltransferases inactive.
Screening CC1(C(=O)NC2CCCC2)Cn2c(ccc2-c2ccccc2)C(=O)N1CCCc1ccccc1 (stereo unspecified) returned Methyltransferases inactive.
For N[C@@H](Cc1ccc(O)c(I)c1)C(=O)O the results were Methyltransferases inactive.
For CN1C(=O)c2cc(C(=O)NCc3ccccn3)nn2CC1(C)C(=O)NCc1ccccc1 (stereo unspecified) the results were Methyltransferases inactive.
For COc1cc(N2CCC(N3CCN(C)CC3)CC2)ccc1Nc1ncnc(Nc2ccccc2S(=O)(=O)C(C)C)n1 the results were Methyltransferases inactive.
Screening O=C(Nc1cc(F)ccc1F)N1Cc2c(sc3c2CCCC3)-n2cccc2C1c1ccc(F)cc1 (stereo unspecified) returned Methyltransferases inactive.
Screening CC(C)Cn1c(=O)c2ccc(C(=O)NC(C)C)cc2n2c(=O)n(CC(=O)Nc3ccc(Cl)cc3)nc12 returned Methyltransferases inactive.
CN1C(=O)c2cc(C(=O)NCCC3=CCCCC3)nn2CC1(C)C(=O)NC1CCCCCC1 (stereo unspecified) was read as Methyltransferases inactive.
O=C(CCc1nnc2n(Cc3ccc(Cl)cc3)c(=O)c3ccccc3n12)NCc1ccc2c(c1)OCO2 was read as Methyltransferases inactive.
Screening O=C(CCc1nnc2n(CCc3ccccc3)c(=O)c3ccccc3n12)NCCc1ccccc1 returned Methyltransferases inactive.
For CCN(CC)C(=S)SSC(=S)N(CC)CC the results were Methyltransferases active.
`N=C(N)SCCN` gave Methyltransferases active.
`O=C(CCC1CCN(S(=O)(=O)c2ccccc2F)CC1)NCCCN1CCCC1=O` gave Methyltransferases inactive.
O=C(NCCc1ccco1)c1cc2n(n1)CCCN(Cc1cccc(F)c1)C2=O was read as Methyltransferases inactive.
